# Measured values: PubChem BioAssay (NCATS)
# Unmarked numbers belong to inactive results. Records with an inconclusive call do not appear. Where a call stands in place of a potency, no number is given. Calls of active or inactive are those of the source. Calls follow the shape of the dose curve; as a rule, active = well fitted curve in the direction sought with a large enough effect; inconclusive = small, poorly fitted or top-dose-only effect, or another doubt; inactive = no such curve, though single readings can be large; an effect the other way counts as inactive or inconclusive. Where a SMILES comes first, the peptide text is derived from it. [ ]: non-standard residue; d: D form. Hyp = O=C(O)[CH]1C[CH](O)CN1; Phe(ol) = N[CH](CO)Cc1ccccc1; Iva = CC[C](C)(N)C(=O)O; Aib = CC(C)(N)C(=O)O
# Assays:
# [1] = target: Phospholipid hydroperoxide glutathione peroxidase GPX4 (Homo sapiens) (UniProt P36969); test: Primary qHTS Assay for Inhibitors of Recombinant Selenoprotein Glutathione Peroxidase 4 (GPX4) (AID 1845192); also: nearly all actives have a fitted effect of over 65% in size; also: potency is read from the fitted curve at half-maximal effect; as to activity change, negative = inhibition: series mostly up to about 50 µM
# Sequence of Phospholipid hydroperoxide glutathione peroxidase GPX4 (Homo sapiens) (P36969 whole entry, looked up): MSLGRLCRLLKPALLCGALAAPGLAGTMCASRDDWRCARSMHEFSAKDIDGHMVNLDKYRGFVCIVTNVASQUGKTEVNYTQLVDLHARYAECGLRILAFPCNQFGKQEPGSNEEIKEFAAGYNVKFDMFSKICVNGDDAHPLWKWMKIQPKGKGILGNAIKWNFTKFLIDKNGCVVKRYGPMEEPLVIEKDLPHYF
# Method in brief: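 NADPH consumption, followed by fluorescence at 340/450 nm between 0 and 15 min, reports GPX4 activity via coupled glutathione reductase (100 nM). Enzyme 200 nM was pre-exposed to compound 30 min; 0.5 mM cumene hydroperoxide and 1 mM GSH served as substrates.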
# [2] = target: Luciferin 4-monooxygenase (Photinus pyralis) (UniProt P08659); test: Primary firefly luciferase (FLuc) qHTS assay for identification of artifact compounds. (AID 1845220); also: nearly all actives have a fitted effect of over 60% in size; as to activity change, negative = inhibition: series mostly up to about 54 µM
# Method in brief: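 FLuc 10 nM; luciferin 10 uM; ATP 10 uM; Tris-acetate pH 7.6, Mg-acetate 10 mM; 15 min RT preincubation; 5 min reaction; luminescence.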
# [3] = Primary fluorescence-based thiol-reactive (MSTI) qHTS assay for identification of artifact compounds. (AID 1845221); also: nearly all actives have a fitted effect of over 65% in size; also: potency is read from the fitted curve at half-maximal effect;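 as to activity change, negative = thiol reactive: series mostly up to about 54 µM; thiol-reactive compounds lower the probe fluorescence signal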
# Method in brief: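 qHTS titration of compound; 4 uM MSTI, PBS pH 7.4, 2% DMSO; 1 h RT, dark; fluorescence 525/598 nm; normalized to Acetyl-MSTI and MSTI; 4-parameter Hill fit.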
# [4] = tested on: Nanoluciferase (engineered Oplophorus gracilirostris luciferase); test: Primary Nanoluciferase (NLuc) qHTS assay for identification of artifact compounds. (AID 1845222);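 also: NLuc secreted into diluted conditioned medium of S16 cells; series mostly up to about 54 µM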
# Method in brief: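 NLuc from S16 cell medium (1:55) plus test compounds, 15 min, room temperature. Luminescence after Nano-Glo (1:100) addition, 5 min.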
# [5] = Primary redox qHTS assay for identification of artifact compounds. (AID 1845223)
# Method in brief: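 Amplex Red (25 uM) and HRP (250 mU/mL) in HBSS, with compounds for 15 min, then 250 uM DTT for 30 min, room temperature, dark. Fluorescence 525/598 nm read; normalized to DMSO and 10 uM DA3003; Hill fit.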
smiles,measurement,setting,value
CCC(C)(NC(=O)C(CCC(N)=O)NC(=O)C1CC(O)CN1C(=O)C(C)(C)NC(=O)C(C)(C)NC(=O)C(CC(C)C)NC(=O)CNC(=O)C(NC(=O)C(C)(C)NC(=O)C(C)(C)NC(=O)C(C)(C)NC(=O)C(Cc1ccccc1)NC(C)=O)C(C)C)C(=O)N1CC(O)CC1C(=O)NC(C)(C)C(=O)NC(CO)Cc1ccccc1 (centres undefined) (Ac-F[Aib][Aib][Aib]VGL[Aib][Aib][Hyp]Q[Iva][Hyp][Aib][Phe(ol)]; configuration not given here),"activity change, negative = inhibition",[1],-5.56% [at 9.73 µM]
same,"activity change, negative = inhibition",[2],-5.79% [at 11.6 µM]
same,"activity change, negative = thiol reactive",[3],0.987% [at 11.5 µM]
same,"activity, negative = inhibition",[4],-0.795% [at 11.6 µM]
same,redox activity (% of DA3003),[5],15.7% [at 11.5 µM]
C=C1/C(=C/C=C2\CCC[C@@]3(C)C2CCC3[C@H](C)/C=C/[C@@H](O)C2CC2)C[C@@H](O)C[C@@H]1O (some centres undefined),Potency,[1],inactive
same,Potency,[2],inactive
same,Potency,[3],inactive
same,Potency,[4],inactive
CC(C)C[C@@H]1NC(=O)[C@@H]2C[C@@]34C[C@@H]5[C@@]6(C)CCCC(C)(C)C6CC[C@@]5(C)N(c5ccccc53)[C@H]4N2C1=O (some centres undefined),Potency,[1],inactive
same,Potency,[2],inactive
same,Potency,[3],inactive
same,Potency,[4],inactive
same,Potency,[5],inactive
N#Cc1ccc(Nc2nc(-c3ccc(O)cc3O)cs2)cc1C(F)(F)F,Potency,[1],inactive
same,Potency,[2],inactive
same,Potency,[3],2.99 µM (active)
same,Potency,[4],inactive
CNC1CN(c2ccc3c(=O)c(C(=O)O)cn(-c4nccs4)c3n2)CC1OC (centres undefined),"activity change, negative = inhibition",[1],-2.33% [at 9.73 µM]
same,"activity change, negative = inhibition",[2],-6.28% [at 11.6 µM]
same,"activity change, negative = thiol reactive",[3],-3.65% [at 11.5 µM]
same,"activity, negative = inhibition",[4],-7.32% [at 11.6 µM]
same,redox activity (% of DA3003),[5],-6.95% [at 11.5 µM]
CCNC1(C(N)=O)CCN(c2ncnc3c2nc(-c2ccccc2Cl)n3-c2ccc(Cl)cc2)CC1,Potency,[1],inactive
same,Potency,[2],inactive
same,Potency,[3],inactive
same,Potency,[4],inactive
same,Potency,[5],inactive
CN(C)CCC(CSc1ccccc1)Nc1ccc(S(=O)(=O)NC(=O)c2ccc(N3CCN(Cc4ccccc4-c4ccc(Cl)cc4)CC3)cc2)cc1[N+](=O)[O-] (centres undefined),Potency,[1],inactive
same,Potency,[2],inactive
same,Potency,[3],2.12 µM (active)
same,Potency,[4],inactive
same,Potency,[5],inactive
CCn1c(N)c(C(=O)NC)c(=O)c2ccc(C#CC(C)(O)COC)nc21 (centres undefined),Potency,[1],inactive
same,Potency,[2],inactive
same,Potency,[3],inactive
same,Potency,[4],inactive
same,Potency,[5],inactive
Cc1cc2c(F)c(Oc3ncnn4cc(OCC(C)OC(=O)C(C)N)c(C)c34)ccc2[nH]1 (centres undefined),Potency,[1],inactive
same,Potency,[2],inactive
same,Potency,[3],inactive
same,Potency,[4],inactive
O=c1cc(NCCCN[C@@H]2CCOc3c(Br)cc(Br)cc32)[nH]c2ccsc12,Potency,[1],inactive
same,Potency,[2],inactive
same,Potency,[3],inactive
same,Potency,[4],inactive
same,Potency,[5],inactive
O=C(Nc1ccc(-c2ccnc(Nc3ccc(N4CCOCC4)cc3)n2)cc1)C1CCCN1 (centres undefined),Potency,[1],inactive
same,Potency,[2],inactive
same,Potency,[3],11.9 µM (active)
same,Potency,[4],inactive
same,Potency,[5],inactive
Cn1ncc(Cl)c1-c1cc(C(=O)N[C@H](CN)Cc2ccc(F)c(F)c2)oc1Cl,Potency,[1],inactive
same,Potency,[2],inactive
same,Potency,[3],inactive
same,Potency,[4],inactive
same,Potency,[5],inactive
O=C(CCCN1CCC(n2c(=S)[nH]c3ccccc32)CC1)c1ccc(F)cc1,Potency,[1],4.47 µM (active)
O=c1cc(OCc2ccc(F)cc2)ccn1-c1ccc(OCCN2CCCC2)cc1,Potency,[1],inactive
same,Potency,[2],inactive
same,Potency,[3],inactive
same,Potency,[4],inactive
same,Potency,[5],inactive
C=C1/C(=C/C=C2\CCC[C@]3(C)[C@@H]([C@H](C)/C=C/[C@H](O)C4CC4)CC[C@@H]23)C[C@@H](O)C[C@@H]1O,Potency,[1],inactive
same,Potency,[2],inactive
same,Potency,[3],inactive
CC(OC1OCCN(Cc2n[nH]c(=O)[nH]2)C1c1ccc(F)cc1)c1cc(C(F)(F)F)cc(C(F)(F)F)c1 (centres undefined),Potency,[1],inactive
same,Potency,[2],inactive
same,Potency,[3],inactive
same,Potency,[4],inactive
same,Potency,[5],inactive
CCC/C=C/c1cc2c(C=O)c(O)c(CC=C(C)C)cc2o1,Potency,[1],inactive
same,Potency,[2],inactive
same,Potency,[3],23.8 µM (active)
same,Potency,[4],inactive
same,Potency,[5],inactive
CCC1C(=O)N(C)c2cnc(Nc3ccc(C(=O)NC4CCN(C)CC4)cc3OC)nc2N1C1CCCC1 (centres undefined),Potency,[1],inactive
same,Potency,[2],inactive
same,Potency,[3],inactive
same,Potency,[4],inactive
O=C(Nc1ccccc1Br)NC1CCN(c2ccc(C(F)(F)F)cn2)C1 (centres undefined),Potency,[1],inactive
same,Potency,[2],inactive
same,Potency,[3],inactive
same,Potency,[4],inactive
same,Potency,[5],inactive
CC1=C(c2ccc(NC(=O)c3c(F)cccc3F)cc2)CN(c2nccs2)CC1,Potency,[1],inactive
same,Potency,[2],inactive
same,Potency,[3],inactive
same,Potency,[4],inactive
same,Potency,[5],inactive
C/C=C/C=C/C(=O)O[C@@H]1C=C2COC(=O)[C@]2(O)[C@@]2(C)CCCC(C)(C)[C@H]12,Potency,[1],inactive
same,Potency,[2],inactive
same,Potency,[3],inactive
same,Potency,[4],inactive
same,Potency,[5],inactive
CCOC(=O)COc1ccc2c(=O)cc(-c3ccccc3)oc2c1,Potency,[1],inactive
C=C(NC(=O)C(=C)NC(=O)c1csc(C2=NC3c4csc(n4)C4NC(=O)c5csc(n5)C(C(C)(O)C(C)O)NC(=O)C5CSC(=N5)/C(=C/C)NC(=O)C(C(C)O)NC(=O)c5csc(n5)C3(CC2)NC(=O)C(C)NC(=O)C(=C)NC(=O)C(C)NC(=O)C(C(C)CC)NC2C=Cc3c(C(C)O)cc(nc3C2O)C(=O)OC4C)n1)C(N)=O (centres undefined),Potency,[1],inactive
same,Potency,[2],inactive
same,Potency,[3],inactive
same,Potency,[4],inactive
CC#CCn1c(N2CCCC(N)C2)nc2c1c(=O)n(Cc1nc(C)c3ccccc3n1)c(=O)n2C (centres undefined),Potency,[1],inactive
same,Potency,[2],inactive
same,Potency,[3],inactive
COCC(c1ccc(C(F)(F)F)cc1)N1CCN(C2(C)CCN(C(=O)c3c(C)ncnc3C)CC2)CC1C (centres undefined),Potency,[1],inactive
same,Potency,[2],inactive
same,Potency,[3],inactive
same,Potency,[4],inactive
CN(C)C(CCOc1cccc2ccccc12)c1ccccc1 (centres undefined),Potency,[1],inactive
same,Potency,[2],inactive
same,Potency,[3],inactive
CCCCCCOC(=O)/N=C(\N)c1ccc(NCc2nc3cc(C(=O)N(CCC(=O)OCC)c4ccccn4)ccc3n2C)cc1,Potency,[1],inactive
same,Potency,[2],inactive
same,Potency,[3],inactive
same,Potency,[4],inactive
same,Potency,[5],inactive
CN(CC1COCCO1)S(=O)(=O)Nc1ccc2ccc3ncc(-c4cnn(C)c4)cc3c(=O)c2c1 (centres undefined),Potency,[1],inactive
same,Potency,[2],inactive
same,Potency,[3],inactive
same,Potency,[4],inactive
same,Potency,[5],inactive
NC(=O)c1cnc(N[C@@H]2CCCC[C@H]2N)nc1Nc1cccc(-n2nccn2)c1,Potency,[1],inactive
same,Potency,[2],inactive
same,Potency,[3],inactive
same,Potency,[4],inactive
CC(NCCCc1cccc(C(F)(F)F)c1)c1cccc2ccccc12 (centres undefined),Potency,[1],inactive
same,Potency,[2],inactive
same,Potency,[3],inactive
same,Potency,[4],inactive
same,Potency,[5],inactive
